An excerpt weighted towards active compounds, which were near 3.7% of everything screened.
Smad3 FoxH1 inh: blocks human Smad3 binding to FoxH1 peptide; P84022; AID 630; TR-FRET Smad3/Dy647-FoxH1 peptide binding, europium anti-His; 88,000 compounds, 0.29% hits; inhibition, % at 25 µM;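 active means compounds that reduce the energy-transfer binding signal between the protein and its labelled peptide by more than half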;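 further: 0% = Smad3 plus labelled peptide maximal FRET and 100% = peptide-only background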
ERa coact pot: enhances coactivator binding to human estrogen receptor alpha; 86,000 compounds, 1.3% hits; P03372; TR-FRET ERalpha-LBD/SRC-Cy5 coactivator binding, 2 h; 100 = basal binding, no effect; AID 639; coactivator binding (% of control), % at 25.6 µM; in the data active means activity above about 200%;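 further: binding measured in presence of low estradiol as agonist stimulus; 0% = peptide alone without receptor and 100% = receptor with peptide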
ERa SRC1 inh: blocks coactivator binding to human estrogen receptor alpha. P03372. TR-FRET ER-alpha LBD / SRC-1 peptide, estradiol-bound. inhibition, % at 25.6 µM. 86,000 compounds, 1.7% hits. AID 629; in the data active means inhibition above about 50%;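 further: 0% = receptor plus peptide control and 100% = peptide only without receptor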
ERb coact inh: ER-beta (human) coactivator binding inhibition | inhibition, % at 25.6 µM | TR-FRET ER-beta LBD / SRC1-Cy5 peptide binding; receptor agonist-loaded with 1 µM estradiol | Q92731 | AID 633 | 86,000 compounds, 1.3% hits;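 active means compounds whose percent inhibition of the receptor-coactivator binding signal exceeds about 50% in the single-dose screen, limit read from the data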;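 further: 0% = receptor plus peptide wells without compound and 100% = peptide-only wells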
Target sequence (Q92731 whole entry, looked up, the tested form may be a part): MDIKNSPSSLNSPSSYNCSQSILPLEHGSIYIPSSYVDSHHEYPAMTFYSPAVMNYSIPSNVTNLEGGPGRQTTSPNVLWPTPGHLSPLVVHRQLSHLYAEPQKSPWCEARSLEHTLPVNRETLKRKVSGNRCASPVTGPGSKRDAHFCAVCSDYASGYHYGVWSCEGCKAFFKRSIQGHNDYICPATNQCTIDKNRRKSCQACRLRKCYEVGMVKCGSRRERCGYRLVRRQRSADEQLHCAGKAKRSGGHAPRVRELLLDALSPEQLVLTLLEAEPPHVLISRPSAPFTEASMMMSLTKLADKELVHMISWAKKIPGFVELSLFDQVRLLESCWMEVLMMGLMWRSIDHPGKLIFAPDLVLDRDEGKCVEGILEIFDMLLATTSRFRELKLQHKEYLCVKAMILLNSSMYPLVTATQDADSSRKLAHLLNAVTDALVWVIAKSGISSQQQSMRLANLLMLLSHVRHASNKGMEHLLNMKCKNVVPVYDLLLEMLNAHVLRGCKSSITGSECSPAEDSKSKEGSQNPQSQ
Active calls of the source: *; [ ] = remark or other dose.

Screening COc1ccccc1S(=O)(=O)Cc1ccc(C(=O)N2CCCC2)o1 returned Smad3 FoxH1 inh 0.4, ERa coact pot 208.4*, ERa SRC1 inh 6.9 and ERb coact inh -12.5.
O=C(Nc1nc(-c2nc3ccccc3s2)cs1)c1ccco1 was read as Smad3 FoxH1 inh -56.5, ERa coact pot 287.6*[fluorescence artefact?], ERa SRC1 inh 30.8 and ERb coact inh 39.9.
`Cc1ccc(NC(=O)C2C3C=CC4(CN(Cc5cccnc5)C(=O)C24)O3)cc1F` (stereo unspecified) gave Smad3 FoxH1 inh -12.0, ERa coact pot 83.2, ERa SRC1 inh 14.3 and ERb coact inh 18.9.
`CCOC(=O)CC(=O)CSc1nc2ccccc2c(=O)n1-c1ccc(C(=O)NCCOC)cc1` gave Smad3 FoxH1 inh -8.8, ERa coact pot 80.8, ERa SRC1 inh 5.8 and ERb coact inh 16.9.
CN(C)c1ccc(/C=C(\C#N)C(=O)Nc2nc3c(s2)CCN(Cc2ccccc2)C3)cc1 was read as Smad3 FoxH1 inh 12.7, ERa coact pot 118.7, ERa SRC1 inh -6.5 and ERb coact inh 3.1.
Screening Cc1cc(C(=O)CN2C(=O)NC(Cc3c[nH]c4ccccc34)C2=O)c(C)n1C (stereo unspecified) returned Smad3 FoxH1 inh -1.6, ERa coact pot 96.2, ERa SRC1 inh -7.6 and ERb coact inh 94.2*[fluorescence artefact?].
COc1cc(C(=O)Nc2ccncc2)cc(OC)c1OC was read as Smad3 FoxH1 inh 12.5, ERa coact pot 109.6, ERa SRC1 inh 1.2 and ERb coact inh -7.3.
`CC(=O)Nc1ccc(-c2nnc(SCC(=O)n3c4c(c5ccccc53)CCCC4)n2C)cc1` gave Smad3 FoxH1 inh 9.6, ERa coact pot 256.2*, ERa SRC1 inh -24.1 and ERb coact inh -14.6.
Screening COc1ccc(Cl)c(Cn2c(NCc3ccco3)nc3c2c(=O)n(C)c(=O)n3C)c1 returned Smad3 FoxH1 inh 0.0, ERa coact pot 52.4, ERa SRC1 inh 80.8*[fluorescence artefact?] and ERb coact inh 53.5*[fluorescence artefact?].
For CCCNS(=O)(=O)c1ccc(NC(=O)c2cccnc2)cc1 the results were Smad3 FoxH1 inh 11.6, ERa coact pot 90.2, ERa SRC1 inh -0.6 and ERb coact inh 1.4.
`CCCc1nnc2n1N=C(c1ccc(-c3cc(Cl)ccc3Cl)o1)CS2` gave Smad3 FoxH1 inh 1.6, ERa coact pot 143.8, ERa SRC1 inh 72.8* and ERb coact inh 45.1.
For Cn1c(SCC(=O)n2c3c(c4ccccc42)CCCC3)nnc1-c1ccccc1 the results were Smad3 FoxH1 inh -4.4, ERa coact pot 190.1, ERa SRC1 inh 10.2 and ERb coact inh -3.1.
Screening COc1ccc(C[N+](C)(C)N)cc1OC returned Smad3 FoxH1 inh -1.6.
For c1ccc(C[n+]2cccc(-c3cc4ccccc4[nH]3)c2)cc1 the results were Smad3 FoxH1 inh 3.4.
`CN(C)c1nc(N/N=C\c2ccc(Cl)c([N+](=O)[O-])c2)nc(Nc2ccc(F)cc2)n1` gave Smad3 FoxH1 inh 11.1, ERa coact pot 101.7, ERa SRC1 inh 78.4* and ERb coact inh 31.4.
Screening CCN(CC)S(=O)(=O)c1ccc(NC(=O)CC(NC(C)=O)c2ccccc2)cc1 (stereo unspecified) returned Smad3 FoxH1 inh 13.3, ERa coact pot 108.8, ERa SRC1 inh -0.2 and ERb coact inh 0.7.
O=C(Nc1ccc(O)cc1)C1CC=CCC1 (stereo unspecified) was read as Smad3 FoxH1 inh 18.0, ERa coact pot 18.2, ERa SRC1 inh 44.1 and ERb coact inh 68.0*.
Screening c1ccc(-n2ncc3c(N4CCN(c5ccccn5)CC4)nc(N4CCOCC4)nc32)cc1 returned Smad3 FoxH1 inh 4.8, ERa coact pot 220.0*[fluorescence artefact?], ERa SRC1 inh 18.5 and ERb coact inh 7.3.
NC1=NC2(CCC(c3ccccc3)CC2)n2c(nc3ccccc32)N1 (stereo unspecified) was read as Smad3 FoxH1 inh 17.6, ERa coact pot 75.3, ERa SRC1 inh 10.4 and ERb coact inh -14.1.
Screening CCCOC(=O)c1cc(-c2ccc(/C=C3/C(=O)N(C)C(=O)C(C#N)=C3C)o2)ccc1Cl returned Smad3 FoxH1 inh -1.1, ERa coact pot 42.5, ERa SRC1 inh 82.7*[fluorescence artefact?] and ERb coact inh 67.2*.
For Cc1c(NC(=O)C(C)OC(=O)[C@@H](NC(=O)c2ccccc2)C(C)C)c(=O)n(-c2ccccc2)n1C (stereo partly specified) the results were Smad3 FoxH1 inh 1.3, ERa coact pot 114.2, ERa SRC1 inh 3.7 and ERb coact inh -4.5.
For CCOc1cc(C2NC(=O)NC(C)=C2C(=O)OCc2ccccc2)ccc1O (stereo unspecified) the results were Smad3 FoxH1 inh -1.2, ERa coact pot 124.9, ERa SRC1 inh -8.6 and ERb coact inh -2.4.
`COc1ccc(Br)cc1C(=O)Nc1cccc(-c2nnc(-c3ccco3)o2)c1` gave Smad3 FoxH1 inh -6.0, ERa coact pot 115.1, ERa SRC1 inh 69.0*[fluorescence artefact?] and ERb coact inh 52.8*[fluorescence artefact?].
For O=C(Cc1ccc(Cl)cc1)Nc1ccc2oc(-c3ccncc3)nc2c1 the results were Smad3 FoxH1 inh 5.2, ERa coact pot 456.4*, ERa SRC1 inh 5.2 and ERb coact inh 8.4.
O=C(Nc1nc(-c2ccncc2)cs1)c1ccc(S(=O)(=O)N2CCOCC2)cc1 was read as Smad3 FoxH1 inh 5.2, ERa coact pot 238.6*, ERa SRC1 inh -0.6 and ERb coact inh -10.5.
`COC(=O)c1c(C)[nH]c(C(=O)COC(=O)Cc2ccc3c(c2)OCCO3)c1C` gave Smad3 FoxH1 inh 0.3, ERa coact pot 260.3*[fluorescence artefact?], ERa SRC1 inh -0.8 and ERb coact inh 0.2.
O=C(NCc1ccco1)c1nc2nc(-c3cccs3)cc(C(F)(F)F)n2n1 was read as Smad3 FoxH1 inh 9.0, ERa coact pot 66.8, ERa SRC1 inh 26.0 and ERb coact inh 21.8.
`O=C1NC(Cc2c[nH]c3ccccc23)C(=O)N1CCOc1ccccc1` (stereo unspecified) gave Smad3 FoxH1 inh 6.5, ERa coact pot 120.0, ERa SRC1 inh -5.7 and ERb coact inh -4.0.
O=C1CC(c2ccc(F)cc2)Cc2nc(N3CCc4ccccc43)ncc21 (stereo unspecified) was read as Smad3 FoxH1 inh 41.4, ERa coact pot 203.5*[fluorescence artefact?], ERa SRC1 inh 22.5 and ERb coact inh 24.5.
Screening O=C(O)/C=C/C(=O)Nc1cccc2c1-c1ccccc1C2=O returned Smad3 FoxH1 inh 21.1.
Screening Cc1oc2ccccc2c1-c1cn2c(n1)SCC2 returned Smad3 FoxH1 inh -4.6, ERa coact pot 83.5, ERa SRC1 inh 0.5 and ERb coact inh 7.9.
Screening COc1ccc(C(=O)c2coc3ccc(O)c(CN4CCCC4)c23)cc1 returned Smad3 FoxH1 inh 11.3, ERa coact pot 97.7, ERa SRC1 inh 7.0 and ERb coact inh -8.7.
O=C(O)[C@@H]1[C@H](C(=O)O)[C@@H]2C(=O)C=C[C@H]1N2Cc1ccccc1 was read as Smad3 FoxH1 inh 7.7.
Cc1c(C(=O)/C=C/c2cccs2)oc2ccc(F)cc12 was read as Smad3 FoxH1 inh 1.1, ERa coact pot 80.8, ERa SRC1 inh -6.3 and ERb coact inh 8.3.
Screening COCC(=O)N(C)C1(c2nnnn2CCOC(=O)Nc2cccc3ccccc23)CCCC1 returned Smad3 FoxH1 inh -3.5, ERa coact pot 76.6, ERa SRC1 inh 19.2 and ERb coact inh 61.4*[fluorescence artefact?].
O=C(Nc1nc(-c2cccs2)cs1)c1cccc(S(=O)(=O)N2CCCCCC2)c1 was read as Smad3 FoxH1 inh 3.8, ERa coact pot 189.1, ERa SRC1 inh -11.2 and ERb coact inh -1.4.
For Cc1ccc(-c2nn(CC(=O)Nc3ccc4c(c3)nc3n4CCOC3)c(=O)c3ccccc23)cc1 the results were Smad3 FoxH1 inh -179.7, ERa coact pot 165.2, ERa SRC1 inh 66.8*[fluorescence artefact?] and ERb coact inh 54.3*[fluorescence artefact?].
CC(C)=C[C@H]1[C@H](COC(=O)c2ccccc2Cl)C1(C)C was read as Smad3 FoxH1 inh -3.5.
For CCOC(=O)c1cc(C(C)(C)C)oc1CNC(=O)c1c(C)oc2c1CCCC2 the results were Smad3 FoxH1 inh -6.0, ERa coact pot 82.6, ERa SRC1 inh 7.3 and ERb coact inh -4.2.

From PubChem
